# Legend:
# [1] = target: T1, Testis-specific serine/threonine-protein kinase 2 (Homo sapiens) (UniProt Q96PF2); details: at 10 µM
# T1 sequence (whole entry): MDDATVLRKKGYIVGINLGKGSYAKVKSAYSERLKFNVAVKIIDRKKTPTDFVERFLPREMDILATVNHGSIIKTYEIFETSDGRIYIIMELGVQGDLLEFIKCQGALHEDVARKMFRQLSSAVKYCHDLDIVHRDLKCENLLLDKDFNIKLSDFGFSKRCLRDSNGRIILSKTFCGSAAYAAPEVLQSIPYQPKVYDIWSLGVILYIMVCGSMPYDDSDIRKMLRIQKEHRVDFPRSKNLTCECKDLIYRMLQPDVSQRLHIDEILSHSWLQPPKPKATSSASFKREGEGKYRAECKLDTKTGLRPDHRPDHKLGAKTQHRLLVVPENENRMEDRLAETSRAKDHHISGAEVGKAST
# [2] = target: T2, Tyrosine-protein kinase Tec (Homo sapiens) (UniProt P42680); details: at 1 µM
# T2 sequence (whole entry): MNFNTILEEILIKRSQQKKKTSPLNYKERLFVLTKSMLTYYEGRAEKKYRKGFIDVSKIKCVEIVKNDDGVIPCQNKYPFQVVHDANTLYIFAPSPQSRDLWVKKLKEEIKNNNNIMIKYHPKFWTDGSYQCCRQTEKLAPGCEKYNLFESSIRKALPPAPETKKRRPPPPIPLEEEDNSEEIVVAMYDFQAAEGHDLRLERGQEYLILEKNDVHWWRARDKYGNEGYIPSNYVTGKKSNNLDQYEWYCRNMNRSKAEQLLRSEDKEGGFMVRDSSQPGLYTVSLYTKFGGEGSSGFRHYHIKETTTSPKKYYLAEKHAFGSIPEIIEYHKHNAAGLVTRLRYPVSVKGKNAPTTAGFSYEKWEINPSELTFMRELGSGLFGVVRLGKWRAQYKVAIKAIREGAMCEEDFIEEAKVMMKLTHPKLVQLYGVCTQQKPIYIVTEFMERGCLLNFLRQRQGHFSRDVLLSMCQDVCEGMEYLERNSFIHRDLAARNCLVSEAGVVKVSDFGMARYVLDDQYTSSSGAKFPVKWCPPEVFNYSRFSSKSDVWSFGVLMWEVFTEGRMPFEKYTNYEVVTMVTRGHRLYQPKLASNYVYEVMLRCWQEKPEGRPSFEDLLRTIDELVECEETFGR
# [3] = target: T2, Tyrosine-protein kinase Tec (Homo sapiens); details: at 10 µM
# [4] = target: Angiopoietin-1 receptor (Homo sapiens) (UniProt Q02763); details: at 1 µM
# [5] = target: Angiopoietin-1 receptor (Homo sapiens) (UniProt Q02763); details: at 10 µM
# [6] = target: High affinity nerve growth factor receptor (Homo sapiens) (UniProt P04629); details: at 1 µM
# [7] = target: High affinity nerve growth factor receptor (Homo sapiens) (UniProt P04629); details: at 10 µM
# [8] = target: BDNF/NT-3 growth factors receptor (Homo sapiens) (UniProt Q16620); details: at 1 µM
# [9] = target: BDNF/NT-3 growth factors receptor (Homo sapiens) (UniProt Q16620); details: at 10 µM
# [10] = target: T3, Tyrosine-protein kinase TXK (Homo sapiens) (UniProt P42681); details: at 10 µM
# T3 sequence (whole entry): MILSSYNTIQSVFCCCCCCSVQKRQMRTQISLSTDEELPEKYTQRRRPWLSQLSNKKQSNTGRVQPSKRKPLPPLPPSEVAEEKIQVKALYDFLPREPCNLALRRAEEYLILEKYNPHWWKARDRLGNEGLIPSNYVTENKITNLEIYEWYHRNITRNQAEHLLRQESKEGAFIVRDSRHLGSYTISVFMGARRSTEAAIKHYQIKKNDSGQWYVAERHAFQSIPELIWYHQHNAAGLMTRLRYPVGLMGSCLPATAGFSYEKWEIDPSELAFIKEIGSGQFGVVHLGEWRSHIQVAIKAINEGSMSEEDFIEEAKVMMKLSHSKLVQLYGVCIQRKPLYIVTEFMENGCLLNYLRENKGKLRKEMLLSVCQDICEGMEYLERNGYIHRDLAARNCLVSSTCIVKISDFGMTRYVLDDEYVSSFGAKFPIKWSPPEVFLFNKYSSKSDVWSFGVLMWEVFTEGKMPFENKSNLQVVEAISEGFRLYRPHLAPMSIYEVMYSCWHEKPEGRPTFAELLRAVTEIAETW
# [11] = target: T4, Serine/threonine-protein kinase ULK2 (Homo sapiens) (UniProt Q8IYT8); details: at 10 µM
# T4 sequence (whole entry): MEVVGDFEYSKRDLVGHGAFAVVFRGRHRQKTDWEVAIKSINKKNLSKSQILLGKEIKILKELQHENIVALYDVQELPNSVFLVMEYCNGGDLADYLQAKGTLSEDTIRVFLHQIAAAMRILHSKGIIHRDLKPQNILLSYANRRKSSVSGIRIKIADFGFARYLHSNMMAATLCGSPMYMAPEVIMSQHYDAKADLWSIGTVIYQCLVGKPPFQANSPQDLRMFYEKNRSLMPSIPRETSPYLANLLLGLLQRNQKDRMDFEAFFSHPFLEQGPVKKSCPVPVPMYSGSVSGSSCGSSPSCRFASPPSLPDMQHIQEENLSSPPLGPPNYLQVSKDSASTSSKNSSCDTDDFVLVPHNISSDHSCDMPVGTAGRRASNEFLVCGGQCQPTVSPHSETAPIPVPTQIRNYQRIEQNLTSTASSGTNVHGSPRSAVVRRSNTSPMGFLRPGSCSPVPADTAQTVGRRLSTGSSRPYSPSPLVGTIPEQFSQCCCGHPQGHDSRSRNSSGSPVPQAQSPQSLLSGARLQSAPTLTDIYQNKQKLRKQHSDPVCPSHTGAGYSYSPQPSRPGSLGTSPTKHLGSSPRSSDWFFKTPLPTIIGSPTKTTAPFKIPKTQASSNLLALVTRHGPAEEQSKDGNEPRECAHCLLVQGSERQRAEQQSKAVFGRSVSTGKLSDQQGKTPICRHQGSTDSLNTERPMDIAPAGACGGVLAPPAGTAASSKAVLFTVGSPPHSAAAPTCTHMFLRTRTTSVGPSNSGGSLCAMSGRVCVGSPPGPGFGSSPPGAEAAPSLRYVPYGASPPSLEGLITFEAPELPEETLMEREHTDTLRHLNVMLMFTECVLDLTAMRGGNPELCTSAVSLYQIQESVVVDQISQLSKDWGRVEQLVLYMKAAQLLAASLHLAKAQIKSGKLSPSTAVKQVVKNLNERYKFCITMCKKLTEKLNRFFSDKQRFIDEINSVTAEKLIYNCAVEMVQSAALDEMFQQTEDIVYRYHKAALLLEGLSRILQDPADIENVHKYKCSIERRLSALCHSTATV
# [12] = target: T5, Serine/threonine-protein kinase ULK3 (Homo sapiens) (UniProt Q6PHR2); details: at 1 µM
# T5 sequence (whole entry): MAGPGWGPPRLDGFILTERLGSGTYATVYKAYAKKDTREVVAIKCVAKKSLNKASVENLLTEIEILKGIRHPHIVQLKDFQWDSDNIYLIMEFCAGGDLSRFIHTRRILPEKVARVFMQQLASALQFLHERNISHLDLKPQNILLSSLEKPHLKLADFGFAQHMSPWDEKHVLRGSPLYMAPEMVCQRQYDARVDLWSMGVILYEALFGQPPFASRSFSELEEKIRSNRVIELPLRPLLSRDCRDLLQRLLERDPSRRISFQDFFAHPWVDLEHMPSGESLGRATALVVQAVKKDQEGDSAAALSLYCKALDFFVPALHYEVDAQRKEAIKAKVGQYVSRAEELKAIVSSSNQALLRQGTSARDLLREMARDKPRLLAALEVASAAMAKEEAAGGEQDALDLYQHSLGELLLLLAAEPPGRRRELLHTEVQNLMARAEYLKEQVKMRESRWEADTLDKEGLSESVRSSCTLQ
# [13] = target: T5, Serine/threonine-protein kinase ULK3 (Homo sapiens); details: at 10 µM
# [14] = target: Serine/threonine-protein kinase VRK2 (Homo sapiens) (UniProt Q86Y07); details: at 1 µM
# [15] = target: Serine/threonine-protein kinase VRK2 (Homo sapiens) (UniProt Q86Y07); details: at 10 µM
# [16] = target: Serine/threonine-protein kinase WNK2 (Homo sapiens) (UniProt Q9Y3S1); details: at 1 µM;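 note: residual WNK2 kinase activity expressed as percent of uninhibited control, assayed in MOPS buffer at pH 7.0 containing EDTA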
# [17] = target: T3, Tyrosine-protein kinase TXK (Homo sapiens); details: at 1 µM
# [18] = target: T6, Testis-specific serine/threonine-protein kinase 1 (Homo sapiens) (UniProt Q9BXA7); details: at 10 µM
# T6 sequence (whole entry): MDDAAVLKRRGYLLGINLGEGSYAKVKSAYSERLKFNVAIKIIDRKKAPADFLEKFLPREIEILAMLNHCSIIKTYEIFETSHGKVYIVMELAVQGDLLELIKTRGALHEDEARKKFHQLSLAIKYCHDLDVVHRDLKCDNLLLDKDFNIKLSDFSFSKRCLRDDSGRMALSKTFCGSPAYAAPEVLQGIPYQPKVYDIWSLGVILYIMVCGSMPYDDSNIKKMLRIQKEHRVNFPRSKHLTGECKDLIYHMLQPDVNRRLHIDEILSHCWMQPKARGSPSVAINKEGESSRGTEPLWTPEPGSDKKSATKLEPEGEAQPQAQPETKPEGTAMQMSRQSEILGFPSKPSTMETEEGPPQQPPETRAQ
# [19] = target: T4, Serine/threonine-protein kinase ULK2 (Homo sapiens); details: at 1 µM
# [20] = target: T6, Testis-specific serine/threonine-protein kinase 1 (Homo sapiens); details: at 1 µM
# Serine/threonine-protein kinase WNK2 (Homo sapiens), sequence (Q9Y3S1 whole entry): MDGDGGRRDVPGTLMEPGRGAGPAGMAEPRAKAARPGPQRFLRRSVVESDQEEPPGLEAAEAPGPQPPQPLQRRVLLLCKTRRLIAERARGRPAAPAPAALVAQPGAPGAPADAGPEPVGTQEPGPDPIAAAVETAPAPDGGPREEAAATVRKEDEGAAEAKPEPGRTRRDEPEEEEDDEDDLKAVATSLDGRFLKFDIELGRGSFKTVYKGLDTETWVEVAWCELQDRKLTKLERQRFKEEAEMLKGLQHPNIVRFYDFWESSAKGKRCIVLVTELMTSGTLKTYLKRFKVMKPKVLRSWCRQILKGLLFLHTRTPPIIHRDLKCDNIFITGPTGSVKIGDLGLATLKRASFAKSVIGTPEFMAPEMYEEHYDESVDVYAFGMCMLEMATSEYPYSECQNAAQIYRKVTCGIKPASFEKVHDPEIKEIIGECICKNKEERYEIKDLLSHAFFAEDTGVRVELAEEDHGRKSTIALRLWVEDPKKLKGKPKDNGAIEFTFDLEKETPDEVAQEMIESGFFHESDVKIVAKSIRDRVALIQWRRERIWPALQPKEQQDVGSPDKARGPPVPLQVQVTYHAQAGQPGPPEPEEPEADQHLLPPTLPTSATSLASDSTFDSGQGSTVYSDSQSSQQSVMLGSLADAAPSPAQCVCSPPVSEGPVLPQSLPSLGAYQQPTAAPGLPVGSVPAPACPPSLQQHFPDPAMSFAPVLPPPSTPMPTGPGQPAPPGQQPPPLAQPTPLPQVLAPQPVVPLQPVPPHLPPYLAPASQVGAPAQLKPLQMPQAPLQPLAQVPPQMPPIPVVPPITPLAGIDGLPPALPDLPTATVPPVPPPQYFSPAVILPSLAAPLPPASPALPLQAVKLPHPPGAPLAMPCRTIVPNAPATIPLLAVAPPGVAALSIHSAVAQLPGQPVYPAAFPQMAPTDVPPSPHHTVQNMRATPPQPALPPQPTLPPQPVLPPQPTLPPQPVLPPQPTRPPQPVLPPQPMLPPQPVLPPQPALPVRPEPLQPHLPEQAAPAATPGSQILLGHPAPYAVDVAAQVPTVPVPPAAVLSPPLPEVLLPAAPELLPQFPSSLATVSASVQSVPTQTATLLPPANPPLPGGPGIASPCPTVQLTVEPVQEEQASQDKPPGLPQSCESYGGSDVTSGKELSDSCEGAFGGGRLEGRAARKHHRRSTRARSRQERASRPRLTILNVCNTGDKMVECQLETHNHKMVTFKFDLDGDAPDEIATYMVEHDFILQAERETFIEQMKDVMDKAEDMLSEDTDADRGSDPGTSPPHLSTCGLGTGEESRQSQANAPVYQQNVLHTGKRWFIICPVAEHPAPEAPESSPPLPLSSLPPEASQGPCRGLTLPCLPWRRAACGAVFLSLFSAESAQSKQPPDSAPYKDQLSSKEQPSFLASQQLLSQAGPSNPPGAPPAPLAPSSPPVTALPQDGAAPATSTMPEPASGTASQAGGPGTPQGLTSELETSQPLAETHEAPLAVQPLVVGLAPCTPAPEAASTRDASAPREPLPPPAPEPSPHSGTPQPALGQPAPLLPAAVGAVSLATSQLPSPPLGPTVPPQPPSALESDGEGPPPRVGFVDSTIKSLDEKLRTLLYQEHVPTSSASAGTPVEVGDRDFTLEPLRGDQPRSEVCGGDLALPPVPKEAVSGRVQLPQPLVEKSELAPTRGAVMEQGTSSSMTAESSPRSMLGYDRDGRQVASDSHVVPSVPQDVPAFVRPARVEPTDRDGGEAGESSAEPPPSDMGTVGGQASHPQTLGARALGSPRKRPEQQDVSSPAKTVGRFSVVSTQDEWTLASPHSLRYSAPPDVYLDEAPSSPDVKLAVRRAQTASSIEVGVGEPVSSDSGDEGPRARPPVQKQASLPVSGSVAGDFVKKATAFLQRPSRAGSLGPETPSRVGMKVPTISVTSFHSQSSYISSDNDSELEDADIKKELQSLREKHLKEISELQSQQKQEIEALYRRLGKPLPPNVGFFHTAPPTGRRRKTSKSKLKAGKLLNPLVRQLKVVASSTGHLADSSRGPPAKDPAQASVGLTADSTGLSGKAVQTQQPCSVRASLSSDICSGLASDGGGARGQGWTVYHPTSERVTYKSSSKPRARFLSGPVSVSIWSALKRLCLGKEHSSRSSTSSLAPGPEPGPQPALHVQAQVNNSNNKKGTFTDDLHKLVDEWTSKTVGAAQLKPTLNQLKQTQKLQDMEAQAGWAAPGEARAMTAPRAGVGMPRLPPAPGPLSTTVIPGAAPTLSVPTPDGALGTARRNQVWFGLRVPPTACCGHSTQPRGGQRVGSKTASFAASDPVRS
# Angiopoietin-1 receptor (Homo sapiens), sequence (Q02763 whole entry): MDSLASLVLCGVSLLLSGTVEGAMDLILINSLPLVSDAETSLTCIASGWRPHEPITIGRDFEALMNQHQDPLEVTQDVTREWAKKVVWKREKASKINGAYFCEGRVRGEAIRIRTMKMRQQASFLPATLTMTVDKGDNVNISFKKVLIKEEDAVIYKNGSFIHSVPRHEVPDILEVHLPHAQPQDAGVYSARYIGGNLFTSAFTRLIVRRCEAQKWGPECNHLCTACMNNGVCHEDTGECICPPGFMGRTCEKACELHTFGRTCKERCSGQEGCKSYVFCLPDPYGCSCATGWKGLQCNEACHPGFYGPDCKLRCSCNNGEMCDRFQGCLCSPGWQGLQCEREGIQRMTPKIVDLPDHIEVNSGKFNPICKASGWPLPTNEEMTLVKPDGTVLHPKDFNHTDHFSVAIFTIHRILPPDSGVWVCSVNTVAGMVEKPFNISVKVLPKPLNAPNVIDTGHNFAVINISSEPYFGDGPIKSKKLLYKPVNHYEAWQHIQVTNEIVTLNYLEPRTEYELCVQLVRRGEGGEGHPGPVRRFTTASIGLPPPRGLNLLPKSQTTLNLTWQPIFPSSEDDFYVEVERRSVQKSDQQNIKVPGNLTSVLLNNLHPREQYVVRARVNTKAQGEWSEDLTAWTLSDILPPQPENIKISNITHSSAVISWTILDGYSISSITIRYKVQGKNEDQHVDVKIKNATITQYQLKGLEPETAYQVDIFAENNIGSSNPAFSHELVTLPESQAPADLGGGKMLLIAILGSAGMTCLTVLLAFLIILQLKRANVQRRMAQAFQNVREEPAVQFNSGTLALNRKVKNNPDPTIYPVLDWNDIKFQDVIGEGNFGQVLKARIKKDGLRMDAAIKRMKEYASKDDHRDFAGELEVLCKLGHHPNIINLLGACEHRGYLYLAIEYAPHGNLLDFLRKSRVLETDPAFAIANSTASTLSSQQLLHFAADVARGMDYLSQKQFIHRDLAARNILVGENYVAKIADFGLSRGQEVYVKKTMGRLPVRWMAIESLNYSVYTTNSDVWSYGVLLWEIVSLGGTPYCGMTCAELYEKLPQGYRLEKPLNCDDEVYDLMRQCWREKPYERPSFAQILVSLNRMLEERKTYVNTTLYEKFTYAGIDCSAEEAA
# BDNF/NT-3 growth factors receptor (Homo sapiens), sequence (Q16620 32-822 limits assumed): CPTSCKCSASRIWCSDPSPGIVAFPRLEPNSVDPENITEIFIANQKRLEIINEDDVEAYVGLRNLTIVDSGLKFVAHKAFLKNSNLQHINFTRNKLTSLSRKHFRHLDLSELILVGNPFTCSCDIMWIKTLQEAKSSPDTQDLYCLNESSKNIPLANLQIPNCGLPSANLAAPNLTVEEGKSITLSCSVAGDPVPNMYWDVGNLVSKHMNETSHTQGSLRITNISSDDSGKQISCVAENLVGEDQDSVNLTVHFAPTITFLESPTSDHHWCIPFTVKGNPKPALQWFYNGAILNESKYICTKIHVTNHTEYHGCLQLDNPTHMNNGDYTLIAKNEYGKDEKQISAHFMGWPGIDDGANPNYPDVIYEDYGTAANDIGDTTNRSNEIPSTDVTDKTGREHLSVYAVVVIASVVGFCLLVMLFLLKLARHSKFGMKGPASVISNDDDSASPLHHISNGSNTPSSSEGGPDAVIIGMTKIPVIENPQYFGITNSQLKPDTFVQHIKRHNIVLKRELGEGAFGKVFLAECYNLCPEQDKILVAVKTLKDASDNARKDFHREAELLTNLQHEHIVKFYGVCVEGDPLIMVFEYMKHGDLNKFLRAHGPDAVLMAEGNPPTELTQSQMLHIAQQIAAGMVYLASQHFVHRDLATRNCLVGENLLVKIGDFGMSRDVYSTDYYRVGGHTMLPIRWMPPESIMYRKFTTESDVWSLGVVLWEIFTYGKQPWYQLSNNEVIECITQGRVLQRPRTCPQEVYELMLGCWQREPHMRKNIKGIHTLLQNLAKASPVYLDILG
# High affinity nerve growth factor receptor (Homo sapiens), sequence (P04629 33-796 limits assumed): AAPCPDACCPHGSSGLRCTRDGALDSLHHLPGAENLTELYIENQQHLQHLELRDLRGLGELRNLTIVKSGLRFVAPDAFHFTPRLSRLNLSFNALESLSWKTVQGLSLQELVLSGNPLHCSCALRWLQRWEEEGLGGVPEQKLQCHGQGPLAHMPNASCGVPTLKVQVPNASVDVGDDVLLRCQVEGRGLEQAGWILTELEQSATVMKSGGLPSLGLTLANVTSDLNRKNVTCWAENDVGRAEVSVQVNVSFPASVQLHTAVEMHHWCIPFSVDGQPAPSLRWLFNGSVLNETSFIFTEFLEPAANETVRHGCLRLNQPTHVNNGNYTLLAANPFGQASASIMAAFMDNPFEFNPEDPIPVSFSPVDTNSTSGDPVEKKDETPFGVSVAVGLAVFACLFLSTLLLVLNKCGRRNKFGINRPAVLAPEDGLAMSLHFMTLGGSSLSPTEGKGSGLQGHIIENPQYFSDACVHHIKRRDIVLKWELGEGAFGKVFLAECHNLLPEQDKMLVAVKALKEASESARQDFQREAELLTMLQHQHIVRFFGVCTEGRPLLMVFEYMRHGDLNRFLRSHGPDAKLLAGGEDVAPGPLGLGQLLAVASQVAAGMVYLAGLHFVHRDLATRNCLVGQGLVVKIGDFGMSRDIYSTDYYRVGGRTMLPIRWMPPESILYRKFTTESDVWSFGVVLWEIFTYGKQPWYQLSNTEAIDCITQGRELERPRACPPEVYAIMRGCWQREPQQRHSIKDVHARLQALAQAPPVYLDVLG
Compound,residual activity [1],residual activity [2],residual activity [3],residual activity [4],residual activity [5],residual activity [6],residual activity [7],residual activity [8],residual activity [9],residual activity [10],residual activity [11],residual activity [12],residual activity [13],residual activity [14],residual activity [15],residual activity [16],residual activity [17],residual activity [18],residual activity [19],residual activity [20]
Nc1nc(Nc2ccc(S(N)(=O)=O)cc2)nn1C(=O)c1c(F)cccc1F,76%,82%,34%,36%,0%,41%,5%,54%,5%,41%,39%,46%,9%,97% (inactive),69%,96% (inactive),–,–,–,–
COc1ccc(CNC(=O)Nc2ncc([N+](=O)[O-])s2)cc1,–,102%,–,–,–,–,–,–,110%,74%,–,–,–,–,–,–,67%,–,–,–
COc1cc2ncnc(Nc3cccc(Cl)c3)c2cc1OC,–,–,43%,111%,83%,88%,55%,50%,61%,49%,100%,102%,79%,102% (inactive),74%,–,87%,80%,104%,–
COc1ccc(COc2ccc(Cc3cnc(N)nc3N)cc2OC)cc1,–,100%,81%,–,–,49%,4%,55%,-12%,68%,–,–,–,–,–,–,–,–,–,–
Nc1ncnc2[nH]nc(Nc3ccc(F)cc3)c12,–,82%,21%,104%,79%,78%,40%,123%,–,18%,95%,97%,74%,97% (inactive),81%,101% (inactive),66%,–,120%,108%
NC(=O)c1ccc(-c2nc(-c3ccc4c(c3)OCCO4)c(-c3ccccn3)[nH]2)cc1,63%,96%,91%,–,72%,95%,82%,96%,68%,94%,–,–,–,118% (inactive),98%,–,90%,–,–,–
O=c1cc(N2CCOCC2)oc2c(-c3ccccc3)cccc12,68%,–,–,71%,64%,79%,71%,–,–,69%,–,–,–,–,–,–,–,–,–,–
O=C1NC(=O)c2c1c1c3ccccc3[nH]c1n1cncc21,85%,70%,65%,98%,79%,21%,9%,48%,20%,79%,86%,80%,70%,93% (inactive),91%,82% (inactive),71%,–,103%,–
O=C1NC(=O)C(c2c[nH]c3ccccc23)=C1c1c[nH]c2ccccc12,–,–,–,–,–,58%,8%,29%,24%,–,–,–,–,–,75%,–,–,–,–,–

# Source: ChEMBL document CHEMBL2218924, “A broad activity screen in support of a chemogenomic map for kinase signalling research and drug discovery” (Biochem J, 2013)
